Out of some 360,000 compounds screened, about 950 (0.26%) were called active. The list comes from a sample in which actives are over-represented; it also holds similar structures and randomly drawn compounds. Values without a mark were called inactive. Cut-off read from the data, not from the text of the source: active = inhibition above about 11%; inactive = the rest.
Experiment: reduced absorbance of E. coli cultures with phage – HTS, RecBCD inhibitor project, primary screen (AID 651602)
Settings: growth absorbance, at 11.9 µM, hits give high values

Compound	inhibition
C=C1c2c(Cl)ccc(O)c2C(O)=C2C(=O)[C@]3(O)C(O)=C(C(N)=O)C(=O)[C@@H](N(C)C)[C@@H]3[C@@H](O)C12 (stereo partly specified)	102% (active)
C[C@H](CO)N1C[C@H](C)[C@@H](CN(C)C(=O)Nc2ccccc2F)OCc2cn(nn2)CCCC1=O	0.72%
CCN1C(=O)N[C@@H]2C[C@H](C(=O)N3CCCC3)[C@H](C)[C@H](c3ccccc3)C[C@@H]21	4.26%
Cc1ccc(NC(=O)N2c3ccccc3SC2c2ccco2)c(C)c1 (stereo unspecified)	5.53%
Cc1cccc(NC(=O)CCn2c(=O)oc3ccccc32)c1	0.64%
COc1ccc(OC)c(NC(=O)CCN2CCC(C)CC2)c1	-0.47%
CC1(C(=O)NS(=O)(=O)c2ccccc2)CCN1C(=O)Cc1ccc(-c2ccccc2)cc1 (stereo unspecified)	-0.69%
COC(=O)c1ccc(CN2C(=O)[C@]3(OCCC=C[C@H]3C)c3c(Br)cccc32)cc1	1.58%
O=C(/C=C/c1ccc(Cl)cc1)Nc1ccc(Br)cn1	-0.92%
COc1cccc(-c2cc(CNC(=O)[C@@H](Cc3ccccc3)NC(=O)[C@H]3O[C@@H](n4cnc(C(N)=O)n4)[C@H](O)[C@@H]3O)no2)c1	2.06%
O=S1(=O)c2c(cccc2N2CCCC2)O[C@H](COCc2ccccc2)CN1C1CC1	2.78%
CCc1c(-c2ccccc2OC)ncn1CCc1ccccc1OC	0.54%
O=C(Nc1ccc(Br)cn1)c1ccc([N+](=O)[O-])o1	15.1% (active)
COC(=O)C1=C(C)NC(=S)NC1c1ccc(OC)cc1 (stereo unspecified)	3.49%
O=C(CC(O)(C(F)(F)F)C(F)(F)F)Nc1ccc(Cl)c(Cl)c1	15.6% (active)
Cc1sc2nc(CSCC(=O)Nc3c(Cl)cccc3Cl)[nH]c(=O)c2c1C	-1.33%
Cc1ccccc1C(=O)N[C@H](C(=O)N1CCC[C@H]1C(=O)NCc1ccccc1)C(C)C	-1.25%
CC1(C)OC(=O)C2=C(CC(CCc3ccccc3)OC2c2ccc(Cl)cc2)O1 (stereo unspecified)	0.56%
CC[C@H](NC(=O)[C@H](Cc1ccccc1)NC(=O)[C@H]1O[C@@H](n2cnc3c(=O)[nH]c(N)nc32)[C@H](O)[C@@H]1O)c1ccccc1	3.64%
COC(=O)C1=C(C(=O)OC)C2C=C(C(C)C)C1C(=O)C2(C)O (stereo unspecified)	3.33%
CCOC(=O)C1=C(CSc2nnnn2C)N(C)C(=O)NC1c1ccccc1 (stereo unspecified)	3.2%
COc1cccc(/C=N/Nc2ncc(C(F)(F)F)cc2Cl)c1O	24.4% (active)
Cc1ccc(C)c(CN2CCC(CNC(=O)C3CCCN(c4ncnc5c4nc4n5CCCCC4)C3)CC2)c1 (stereo unspecified)	3.47%
COC(=O)[C@]1(Cc2ccccc2)NC=C(C(=O)c2ccccc2)[C@@H]1c1cccc(OC)c1	0.08%
Cc1c(C=O)c2ccccc2n1CC(=O)O	0.31%
O=c1[nH]c(-c2ccccc2)cn1C1CCN(Cc2ccc(-c3nc4ccc(F)cc4nc3-c3ccccc3)cc2)CC1	0.95%

Compound	inhibition
O=C(NCc1ccccc1)[C@H]1CCCN1C(=O)[C@H]1CCCN1C(=O)c1cc(F)cc(F)c1	2.09%
Oc1c(Cl)cc(Cl)c(Cl)c1Cc1c(O)c(Cl)cc(Cl)c1Cl	17.2% (active)
CC1=C(C/C=C(\C)CCCC(C)CCCC(C)CCCC(C)C)C(=O)c2ccccc2C1=O (stereo unspecified)	99.2% (active)
Cc1cn(C2C=CC(CO)O2)c(=O)[nH]c1=O (stereo unspecified)	19.9% (active)
CCOC(=O)N1CCN(C(=O)C[C@H]2C[C@@]3(C(=O)OC)C(=C[C@H](C4CCCC4)O[C@@H]3C)N(Cc3ccccc3)C2=O)CC1	-1.47%
Nc1nc2c(ncn2[C@@H]2O[C@H](C(=O)N[C@@H](Cc3ccccc3)C(=O)NCc3ccccc3)[C@@H](O)[C@H]2O)c(=O)[nH]1	3.17%
CCOc1ccc(C(CCc2ccccc2)NC(=O)c2ccc(OC)c(OC)c2)cc1OCC (stereo unspecified)	-0.08%
COc1cccc(CNC(=O)[C@H]2CCCN2C(=O)[C@H]2CCCN2C(=O)c2cc(F)cc(F)c2)c1	0.85%
Oc1c(CN2CCN(c3ccc(F)cc3)CC2)cc(Cl)c2cccnc12	13% (active)
Nc1ncnc2c1ncn2C1OC(CO)CC1O (stereo unspecified)	3.4%
CC(=O)N(O)CCCCCNC(=O)CCC(=O)N(O)CCCCCNC(=O)CCC(=O)N(O)CCCCCNC(=O)CCC(=O)O	11.2% (active)
O=C1CCC(=O)N(O)CCCCCNC(=O)CCC(=O)N(O)CCCCCNC(=O)CCC(=O)N(O)CCCCCN1	23.5% (active)
O=c1ccc2c(-c3ccccc3S(=O)(=O)O)c3ccc(O)c(O)c3oc-2c1O	12.7% (active)
COc1ccc(C2=CN(Cc3ccccc3)C(c3ccc(OC)cc3)CC2=O)cc1 (stereo unspecified)	3.64%
O=C(NC(Nc1nc2ccc([N+](=O)[O-])cc2s1)(C(F)(F)F)C(F)(F)F)c1ccccc1	12.8% (active)
COc1ccc(-c2ccccc2C2Cc3nnccc3CN2C(=O)Nc2ccccc2)cc1 (stereo unspecified)	3.48%
C[C@@H]1ON(C)[C@H]2C[C@H]3c4cc(N5CCOCC5)ccc4CCN3C[C@@H]12	1.27%
CC(C)[C@H]1COCCS(=O)(=O)N1Cc1ccccc1-c1cccc2c1sc1ccccc12	2.16%
O=C(NN=Cc1ccco1)C(=O)Nc1ccc(Cl)c([N+](=O)[O-])c1	1.23%
O=[N+]([O-])c1cc([N+](=O)[O-])c2cccnc2c1O	-2.95%
COc1cccc(CNC(=O)[C@H]2CCCN2C(=O)[C@H]2CCCN2C(=O)c2ccc(F)cc2)c1	1.78%
Nc1c(C(=O)Nc2ccc3c(c2)OCCO3)nnn1Cc1ccccc1	5.25%
COC(=O)c1c(-c2ccc(OC)cc2)c2c(c3c4cc(OC)ccc4n(S(=O)(=O)c4ccc(F)cc4)c13)C(=O)N(C)C2	2.25%
CCOC(=O)c1ccc(NC(=O)CS(=O)(=O)c2cn(CC)c3ccccc23)cc1	0.46%
OC(c1ccc(Cl)cc1)c1ncc(-c2ccc(Cl)cc2)[nH]1 (stereo unspecified)	7.68%
